Experimental data: PubChem BioAssay AID1851 (National Center for Advancing Translational Sciences (NCATS), 2009)
In all, about 16,000 compounds went through this assay and about 5,700 (36%) were called active. Inconclusive results (about 24%) are left out. The list shows a part of the results. A number with no mark means an inactive call. The call rests on the fitted dose curve; in most records, active means well fitted curve in the direction sought with a large enough effect; inconclusive means small, poorly fitted or top-dose-only effect, or effect the other way; inactive means no such curve, though single readings can be large or run the other way.

Molecular target: Cytochrome P450 1A2 (Homo sapiens) (UniProt P05177)
Experiment: Cytochrome panel assay with activity outcomes
Conditions: recombinant CYP, pro-luciferin dealkylation, luminescence, p450-cyp1a2; series mostly up to 57.1 µM
On the % scale 0 is the no-effect control and ±100 the full control effect.

Cytochrome P450 1A2 (Homo sapiens), sequence (P05177 whole entry, looked up): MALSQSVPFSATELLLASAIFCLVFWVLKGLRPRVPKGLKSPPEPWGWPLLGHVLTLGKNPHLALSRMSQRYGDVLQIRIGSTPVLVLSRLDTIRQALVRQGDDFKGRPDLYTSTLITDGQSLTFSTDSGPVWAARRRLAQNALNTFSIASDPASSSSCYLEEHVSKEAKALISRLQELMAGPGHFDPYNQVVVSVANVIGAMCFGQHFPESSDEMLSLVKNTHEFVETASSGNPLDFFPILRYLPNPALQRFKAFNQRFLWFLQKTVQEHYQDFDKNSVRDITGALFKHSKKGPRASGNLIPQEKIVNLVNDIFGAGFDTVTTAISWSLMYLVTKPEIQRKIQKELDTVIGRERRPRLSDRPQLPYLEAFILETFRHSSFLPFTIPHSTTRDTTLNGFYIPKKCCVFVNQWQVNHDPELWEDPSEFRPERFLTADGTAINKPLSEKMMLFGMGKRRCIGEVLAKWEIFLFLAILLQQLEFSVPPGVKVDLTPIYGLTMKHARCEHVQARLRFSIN

| Compound | AC50 | activity, negative = inhibition |
| --- | --- | --- |
| Cn1c(=O)c2c(ncn2CN2CCN(Cn3cnc4c3c(=O)n(C)c(=O)n4C)CC2)n(C)c1=O | – | -18.2% [at 2.29 µM] |
| COc1ccc(O[C@H]2C=C[C@@H](c3ccccc3)O[C@H]2CO/N=C2/c3cc(OC)ccc3O[C@@H](c3cccc(OC)c3)[C@H]2O)cc1 | – | 1.3% [at 11.4 µM] |
| O=c1c(CCc2ccccc2)nc2cncnc2n1Cc1ccc(F)cc1 | 10 µM (active) | – |
| COc1ccc([C@H]2Sc3ccccc3N(CCN(C)C)C(=O)[C@H]2OC(C)=O)cc1 | inactive | – |
| C[C@@H](CN(C)C)CN1c2ccccc2CCc2ccccc21 | inactive | – |
| FC(F)(F)c1nc(SCc2ccc(Cl)cc2)n[nH]1 | – | -18.8% [at 2.29 µM] |
| O=C1C(=O)N(c2cccc(Cl)c2)C(c2ccccc2[N+](=O)[O-])/C1=C(\O)c1ccccc1 (stereo not drawn) | inactive | – |
| O=c1cnc2cnc(N3CCOCC3)nc2n1C1CC1 | 6.31 µM (active) | – |
| O=[N+]([O-])c1cc(/C=N/N2CCN(C3c4ccccc4-c4ccccc43)CC2)ccc1Cl | inactive | – |
| O=C(NCC1CCCO1)C(c1cccnc1)N(C(=O)Cc1cccs1)c1cccnc1 (stereo not drawn) | inactive | – |
| COC(=O)[C@@]1(Cc2ccc(OC)cc2)[C@H]2c3cc(C(=O)N4CCCC4)n(Cc4ccc(C(F)(F)F)nc4)c3C[C@H]2CN1C(=O)c1ccccc1 | inactive | – |
| CC(Sc1ccc2c(c1)OCCO2)C(=O)Nc1ncc(Cl)cc1Cl (stereo not drawn) | 6.31 µM (active) | – |
| CO/N=C(\C(=O)N[C@@H]1C(=O)N2C(C(=O)O)=C(COC(C)=O)CS[C@@H]12)c1csc(N)n1 | inactive | – |
| Cc1cc(N2CCOCC2)nc(SCc2ccc(Cl)cc2Cl)n1 | 2.51 µM (active) | – |
| Cc1ccc2nc(SCC(=O)Nc3nnc(SCC(N)=O)s3)[nH]c2c1 | 14.1 µM (active) | – |
| COc1ccccc1CN1CC2(CCN(C(=O)c3cnccn3)CC2)C1 | inactive | – |
| O=C(Cn1cnc2ccccc2c1=O)NCCC(=O)Nc1ccc2c(c1)OCCO2 | inactive | – |
| COc1cccc(OCc2nnc(SCC(=O)NCc3ccco3)n2C)c1 | inactive | – |
| COc1ccccc1N1CCN(CCCCN2C(=O)c3ccccc3C2=O)CC1 | inactive | – |
| COc1ccc2[nH]c3c(c2c1)CN(C)CC3 | 12.6 µM (active) | – |
| O=C(CSCc1cccc(Cl)c1)NCc1ccc2c(c1)OCO2 | 3.16 µM (active) | – |
| Cc1cc(C)c2cc(CN(Cc3nnnn3Cc3ccc(F)cc3)C3CCCC3)c(=O)[nH]c2c1 | 14.1 µM (active) | – |
| CCOC(=O)Nc1ccc2c(c1)OCO2 | 1.26 µM (active) | – |
| CCCC(=O)NNC(=O)Nc1ccccc1 | inactive | – |
| Cc1cc(C(=O)CSC(=S)SC(C)(C)C)ccc1Cl | 1.58 µM (active) | – |

| Compound | AC50 | activity, negative = inhibition |
| --- | --- | --- |
| NC(=O)NC(=O)Nc1ccccc1Cl | 4.47 µM (active) | – |
| CCN1CCC[C@H]1CNC(=O)c1cc(S(N)(=O)=O)ccc1OC | inactive | – |
| COc1ccc(Cl)cc1C(=O)NCCc1ccc(S(=O)(=O)NC(=O)NC2CCCCC2)cc1 | – | -2.36% [at 25.6 µM] |
| Cn1cnnc1SCC(=O)n1c2ccccc2c2ccccc21 | 0.0501 µM (active) | – |
| COc1ccc(C(=O)N2CCC3(CCCN(Cc4cc(C(F)(F)F)cc(C(F)(F)F)c4)C3)CC2)cc1 | inactive | – |
| Cc1cc(NC(=O)Nc2ccc(N(C)C)cc2)c2cc(F)cc(F)c2n1 | 0.126 µM (active) | – |
| CCNc1ncc2nc(-c3ccccc3)c(=O)n(CCOC)c2n1 | 3.16 µM (active) | – |
| CCCCNC(=O)CSc1nc2cc(OC)c(OC)cc2c(=O)n1Cc1ccc(OC)cc1 | inactive | – |
| c1ccc2c(c1)c1ccccc1n2Cn1c2ccccc2c2ccccc21 | 0.251 µM (active) | – |
| COc1ccc(-n2c(=O)c(-c3ccc(F)cc3)nc3cncnc32)cc1 | inactive | – |
| Nc1nc(SCC(=O)O)[nH]c(=O)c1N | – | -10.3% [at 11.4 µM] |
| CCOc1cc2c(C)cc(=O)oc2cc1Cl | 0.501 µM (active) | – |
| COc1ncc2ncc(=O)n(C[C@H]3CCCO3)c2n1 | 15.8 µM (active) | – |
| CC(C)NCCCOc1ccc(Cl)cc1Br | 0.631 µM (active) | – |
| c1ccc(Cc2nnc(Sc3ccccc3)c3ccccc23)cc1 | 17.8 µM (active) | – |
| CCNc1ncc2nc(-c3ccc(Cl)cc3)c(=O)n(C[C@H]3CCCO3)c2n1 | 0.794 µM (active) | – |
| Cc1nc(-c2cccnc2)sc1C(=O)Nc1ccc(F)cc1F | 4.47 µM (active) | – |
| Cc1cc(N2CCN(c3nc4ccccc4s3)CC2)n2ncnc2n1 | 15.8 µM (active) | – |
| Cc1ccc(S(=O)(=O)NC(=O)CSc2nc3ccccc3s2)cc1 | inactive | – |
| COc1ccc(C(=O)NCc2cn3ccccc3n2)cc1 | 10 µM (active) | – |
| O=C(c1cc(C(F)(F)F)cc(C(F)(F)F)c1)N1CCC2(CCN(Cc3ccccc3)CC2)CC1 | inactive | – |
| C[C@@](N)(Cc1ccc(O)c(O)c1)C(=O)O | inactive | – |
| CCOC(=O)C1=C(C)C(c2ccccc2OC)NC(=S)N1 (stereo not drawn) | inactive | – |
| C=C1C=C(Br)C2(OCCCO2)[C@H]2OC12 (stereo partly drawn) | – | -2.64% [at 11.4 µM] |
| N[C@@H]1CONC1=O | inactive | – |

| Compound | AC50 | activity, negative = inhibition |
| --- | --- | --- |
| CC12CCC(C(=O)Nc3cccc4ccccc34)(C1Br)C2(C)C (stereo not drawn) | 22.4 µM (active) | – |
| Cc1noc(C)c1-c1nc(N2CCOCC2)c2ccccc2n1 | 0.316 µM (active) | – |
| Cc1oc(-c2cccc(Cl)c2)[n+]([O-])c1C | 4.47 µM (active) | – |
| CN(C)c1nc(-c2ccoc2)nc2ccccc12 | 0.501 µM (active) | – |
| CC(C)CN1CC[C@@]2(CCCN(C(=O)c3csnn3)C2)C1 | inactive | – |
| COCCNC(=O)CCn1c(=O)oc2ccccc21 | inactive | – |
| COc1ccc2sc3ccccc3c(=O)c2c1OC | 3.55 µM (active) | – |
| COc1ccccc1-c1nccc(NCc2cccc(C)c2)n1 | 0.631 µM (active) | – |
| Cc1ccc(C(=O)NNC(=O)c2cc3cc4ccccc4nc3s2)cc1 | inactive | – |
| NC(=O)CC(c1ccccc1)c1ccco1 (stereo not drawn) | inactive | – |
| CNc1cc(-c2c(C)noc2C)ncn1 | 5.01 µM (active) | – |
| CN1CCN(c2ccnc(-c3cccc(NS(C)(=O)=O)c3)n2)CC1 | 12.6 µM (active) | – |
| COC(=O)C1C(=O)C2=C(CC1C)NC(=O)CC2c1cccc(C)c1 (stereo not drawn) | inactive | – |
| COc1cccc(NC(=O)C2c3cc(OC)c(OC)cc3C(=O)N(C)C2c2cccnc2)c1 (stereo not drawn) | inactive | – |
| C=CCn1c(Cc2ccc(OC)cc2)nnc1SCC(=O)c1cccc([N+](=O)[O-])c1 | inactive | – |
| COc1ccccc1CNc1ncncc1-c1ccc2c(c1)OCO2 | 0.158 µM (active) | – |
| CC(=O)Nc1c(C(=O)N2CCOCC2)cnn1-c1ccc(C)c(C)c1 | inactive | – |
| COc1cccc(Nc2ncc3nc(C)c(=O)n(CCC#N)c3n2)c1 | 1.26 µM (active) | – |
| Cn1c(=O)c2c(nc(NCCNc3nc4c(c(=O)n(C)c(=O)n4C)n3C)n2C)n(C)c1=O | – | -0.53% [at 11.4 µM] |
| O=C(CSc1nc2ccccc2o1)N1c2ccccc2Sc2ccc(Cl)cc21 | 2.24 µM (active) | – |
| O=C(CCn1c(=S)[nH]c2ccccc2c1=O)NCCCN1CCOCC1 | inactive | – |
| COc1ccc(C(=O)N/C(=C/c2cccs2)C(=O)NCCCn2ccnc2)cc1OC | inactive | – |
| CNc1ncnc2ccc(-c3cccc(NS(C)(=O)=O)c3)cc12 | 0.316 µM (active) | – |
| Cc1ccc(-n2nnnc2SCC(=O)NNC(=O)c2ccco2)c(C)c1 | inactive | – |
| CCOc1ccccc1NC(=O)CCC(=O)O | inactive | – |

| Compound | AC50 | activity, negative = inhibition |
| --- | --- | --- |
| Cc1ccc(C)c(NC(=O)C2C3CCCC2C3c2ccccc2)c1 (stereo not drawn) | inactive | – |
| Cc1nc2sccc2c(=O)n1-c1cccc(Cl)c1 | 11.2 µM (active) | – |
| NS(=O)(=O)c1cc(Cl)c(Cl)c(S(N)(=O)=O)c1 | inactive | – |
| N[C@@H](C(=O)O)c1ccc(C(=O)O)c(C(=O)O)c1 | inactive | – |
| CC(=O)N[C@@H](c1ccccc1)[C@]1(C)C[C@H]1[C@@H](C)C(=O)Nc1ccc2ccccc2c1 | 12.6 µM (active) | – |
| C=CCn1c(SCc2ccc3c(c2)OCO3)nc2scc(-c3ccco3)c2c1=O | 2.51 µM (active) | – |
| O=C(CCN1CCOCC1)Nc1ccc(F)cc1F | – | -11.8% [at 11.4 µM] |
| Cc1cccc2c1OCC/C2=N\NC(=O)COc1ccccc1Cl | 0.891 µM (active) | – |
| C/C(CCN1CCCCc2nc(C)c(C)cc21)=N\OC[C@@H](O)COCc1ccco1 | – | -9.9% [at 11.4 µM] |
| CC(=O)Nc1ccc(N2CCCCC2)c(C(=O)Nc2cccc(C)c2)c1 | 14.1 µM (active) | – |
| Cc1noc(C)c1C(=O)N1CCC2(CC1)CCN(c1ccncc1)CC2 | inactive | – |
| CN(C)Cc1ccccc1-c1nccc(N(C)C)n1 | 12.6 µM (active) | – |
| CCC/C=C(\CCC)C(NC(=O)C(C)(C)C)c1ccc(C(=O)OC)cc1 (stereo not drawn) | inactive | – |
| Cc1ccc(NC(=O)c2cc([N+](=O)[O-])ccc2NCc2cccnc2)cc1Cl | 0.126 µM (active) | – |
| Cc1cc(/C=N/n2cnnc2)c(C)n1-c1ccc(OCc2ccccc2F)cc1 | 12.6 µM (active) | – |
| CN(C)/C=N/c1ncc(C(=O)c2ccc3ccccc3c2)s1 | 2.51 µM (active) | – |
| c1ccc2c(CN3CCN(Cc4c[nH]c5ccccc45)CC3)c[nH]c2c1 | – | -18.1% [at 2.29 µM] |
| Cc1c(Cl)c(S(N)(=O)=O)cc(S(N)(=O)=O)c1NC(=O)c1ccc(Cl)cc1 | – | -2.26% [at 11.4 µM] |
| O=C(NCCCN1CCCCCC1)C1CC(=O)N(CCc2ccccc2)C1 (stereo not drawn) | inactive | – |
| COc1ccccc1C(c1nnnn1C(C)(C)C)N1CCCc2ccccc21 (stereo not drawn) | inactive | – |
| CN(C)S(=O)(=O)c1ccc(NC(=O)COC(=O)c2ccccn2)cc1 | inactive | – |
| O=C(Nc1ccc(Cl)cc1Cl)c1cccc(N2C(=O)C=CC2=O)c1 | 12.6 µM (active) | – |
| COc1ccc(OC)c2[nH]c(=O)c(CCNC(=O)COc3ccccc3)cc12 | 11.2 µM (active) | – |
